Source: PubChem BioAssay AID1159580 (chemical genetic matrix, 2015)
About 2,000 (36%) of roughly 5,500 compounds were called active. Not shown: some 18% with an inconclusive outcome. No stated cut-off is given here; in the data, active means normalized growth mostly below about 0.91 (no sharp cut-off); inconclusive means no clear call, values can overlap the other calls; inactive means mostly above about 0.92. The list shows a part of the results.

Experiment: chemical genetic growth profiling, strain panel (AID 1159580);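 further: tested at 20 µM; growth read once vehicle control cultures reached saturation at 30 °C; 1 = growth at the plate median or of vehicle wells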
Details: growth OD

Measured: normalized growth

CC(=O)O[C@H]1CC[C@]2(C)C3CC(=O)[C@]4(C)C(C(C)=O)=CCC4C3CC[C@H]2C1 (stereo partly specified)
inactive: S. cerevisiae deletion strains, locus YAL021C, strain ccr4, stronger effect = lower value 1 | S. cerevisiae deletion strains, locus YAL026C, strain drs2, stronger effect = lower value 0.997 | S. cerevisiae deletion strains, locus YAL030W, strain snc1, stronger effect = lower value 1 | S. cerevisiae deletion strains, locus YBL061C, strain skt5, stronger effect = lower value 0.994 | S. cerevisiae deletion strains, locus YBR009C, strain hhf1, stronger effect = lower value 0.996 | S. cerevisiae deletion strains, locus YBR021W, strain FUR4, stronger effect = lower value 1 | S. cerevisiae deletion strains, locus YBR023C, strain chs3, stronger effect = lower value 0.995 | S. cerevisiae deletion strains, locus YBR171W, strain sec66, stronger effect = lower value 0.995 | S. cerevisiae deletion strains, locus YBR229C, strain ROT2, stronger effect = lower value 0.997 | S. cerevisiae deletion strains, locus YBR231C, strain swc5, stronger effect = lower value 1 | S. cerevisiae deletion strains, locus YBR279W, strain paf1, stronger effect = lower value 0.996 | S. cerevisiae deletion strains, locus YCL011C, strain gbp2, stronger effect = lower value 0.984 | S. cerevisiae deletion strains, locus YCL016C, strain dcc1, stronger effect = lower value 0.992 | S. cerevisiae deletion strains, locus YCL029C, strain bik1, stronger effect = lower value 0.987 | S. cerevisiae deletion strains, locus YCL061C, strain MRC1, stronger effect = lower value 0.994 | S. cerevisiae deletion strains, locus YCL069W, strain vba3, stronger effect = lower value 0.992 | S. cerevisiae deletion strains, locus YCR088W, strain abp1, stronger effect = lower value 0.987 | S. cerevisiae deletion strains, locus YDL005C, strain med2, stronger effect = lower value 0.984 | S. cerevisiae deletion strains, locus YDL035C, strain GPR1, stronger effect = lower value 0.956 | S. cerevisiae deletion strains, locus YDL040C, strain nat1, stronger effect = lower value 0.993 | S. cerevisiae deletion strains, locus YDL074C, strain BRE1, stronger effect = lower value 0.967 | S. cerevisiae deletion strains, locus YDL101C, strain DUN1, stronger effect = lower value 1 | S. cerevisiae deletion strains, locus YDL185W, strain tfp1, stronger effect = lower value 1.02 | S. cerevisiae deletion strains, locus YDL192W, strain arf1, stronger effect = lower value 0.978 | S. cerevisiae deletion strains, locus YDR001C, strain nth1, stronger effect = lower value 0.994 | S. cerevisiae deletion strains, locus YDR069C, strain doa4, stronger effect = lower value 1.02 | S. cerevisiae deletion strains, locus YDR101C, strain arx1, stronger effect = lower value 0.988 | S. cerevisiae deletion strains, locus YDR137W, strain rgp1, stronger effect = lower value 0.924 | S. cerevisiae deletion strains, locus YDR159W, strain sac3, stronger effect = lower value 0.921 | S. cerevisiae deletion strains, locus YDR162C, strain NBP2, stronger effect = lower value 0.987 | S. cerevisiae deletion strains, locus YDR195W, strain ref2 1 | S. cerevisiae deletion strains, locus YDR297W, strain sur2, stronger effect = lower value 0.998 | S. cerevisiae deletion strains, locus YDR318W, strain mcm21, stronger effect = lower value 0.988 | S. cerevisiae deletion strains, locus YDR334W, strain swr1, stronger effect = lower value 1.01 | S. cerevisiae deletion strains, locus YDR335W, strain msn5, stronger effect = lower value 1 | S. cerevisiae deletion strains, locus YDR388W, stronger effect = lower value 0.998 | S. cerevisiae deletion strains, locus YDR502C, strain sam2, stronger effect = lower value 0.978 | S. cerevisiae deletion strains, locus YEL003W, strain gim4, stronger effect = lower value 0.996 | S. cerevisiae deletion strains, locus YEL037C, strain rad23, stronger effect = lower value 1.01 | S. cerevisiae deletion strains, locus YEL061C, strain CIN8 (second series), stronger effect = lower value 1 | S. cerevisiae deletion strains, locus YEL061C, strain CIN8, stronger effect = lower value 0.993 | S. cerevisiae deletion strains, locus YER015W, strain faa2, stronger effect = lower value 1 | S. cerevisiae deletion strains, locus YER016W, strain bim1, stronger effect = lower value 0.994 | S. cerevisiae deletion strains, locus YER110C, stronger effect = lower value 1.01 | S. cerevisiae deletion strains, locus YER111C, strain swi4, stronger effect = lower value 1.01 | S. cerevisiae deletion strains, locus YER155C, strain BEM2 (second series), stronger effect = lower value 0.963 | S. cerevisiae deletion strains, locus YER155C, strain BEM2, stronger effect = lower value 0.983 | S. cerevisiae deletion strains, locus YER167W, strain BCK2, stronger effect = lower value 0.982 | S. cerevisiae deletion strains, locus YFR010W, strain ubp6, stronger effect = lower value 1 | S. cerevisiae deletion strains, locus YGL078C, strain dbp3, stronger effect = lower value 1.01 | S. cerevisiae deletion strains, locus YGL086W, strain mad1, stronger effect = lower value 0.968 | S. cerevisiae deletion strains, locus YGL167C, strain pmr1, stronger effect = lower value 0.985 | S. cerevisiae deletion strains, locus YGL173C, strain kem1, stronger effect = lower value 0.995 | S. cerevisiae deletion strains, locus YGL227W, strain vid30, stronger effect = lower value 0.996 | S. cerevisiae deletion strains, locus YGL240W, strain doc1, stronger effect = lower value 1.01 | S. cerevisiae deletion strains, locus YGL248W, strain PDE1, stronger effect = lower value 0.99 | S. cerevisiae deletion strains, locus YGL253W, strain hxk2, stronger effect = lower value 0.982 | S. cerevisiae deletion strains, locus YGR078C, strain PAC10, stronger effect = lower value 0.983 | S. cerevisiae deletion strains, locus YGR135W, strain pre9, stronger effect = lower value 1.01 | S. cerevisiae deletion strains, locus YGR229C, strain SMI1, stronger effect = lower value 0.995 | S. cerevisiae deletion strains, locus YGR252W, strain gcn5, stronger effect = lower value 1.05 | S. cerevisiae deletion strains, locus YHR013C, strain ard1, stronger effect = lower value 0.934 | S. cerevisiae deletion strains, locus YHR027C, strain rpn1, stronger effect = lower value 0.988 | S. cerevisiae deletion strains, locus YHR079C, strain IRE1 (second series), stronger effect = lower value 0.997 | S. cerevisiae deletion strains, locus YHR094C, strain hxt1, stronger effect = lower value 1 | S. cerevisiae deletion strains, locus YHR129C, strain ARP1, stronger effect = lower value 0.982 | S. cerevisiae deletion strains, locus YHR142W, strain chs7, stronger effect = lower value 0.972 | S. cerevisiae deletion strains, locus YHR200W, strain rpn10, stronger effect = lower value 1.01 | S. cerevisiae deletion strains, locus YIL066C, strain RNR3, stronger effect = lower value 0.98 | S. cerevisiae deletion strains, locus YIL073C, strain SPO22, stronger effect = lower value 1.03 | S. cerevisiae deletion strains, locus YIL125W, strain kgd1, stronger effect = lower value 0.989 | S. cerevisiae deletion strains, locus YIR030C, strain dcg1, stronger effect = lower value 0.998 | S. cerevisiae deletion strains, locus YJL092W, strain hpr5, stronger effect = lower value 0.988 | S. cerevisiae deletion strains, locus YJL095W, strain BCK1 (second series), stronger effect = lower value 0.997 | S. cerevisiae deletion strains, locus YJL095W, strain BCK1, stronger effect = lower value 1.02 | S. cerevisiae deletion strains, locus YJL115W, strain asf1, stronger effect = lower value 1 | S. cerevisiae deletion strains, locus YJL129C, strain trk1, stronger effect = lower value 1.01 | S. cerevisiae deletion strains, locus YJL134W, strain LCB3, stronger effect = lower value 0.988 | S. cerevisiae deletion strains, locus YJL154C, strain vps35, stronger effect = lower value 1 | S. cerevisiae deletion strains, locus YJL164C, strain tpk1, stronger effect = lower value 0.988 | S. cerevisiae deletion strains, locus YJL166W, strain qcr8, stronger effect = lower value 0.991 | S. cerevisiae deletion strains, locus YJL168C, strain set2, stronger effect = lower value 0.995 | S. cerevisiae deletion strains, locus YJL187C, strain SWE1 (second series), stronger effect = lower value 1.01 | S. cerevisiae deletion strains, locus YJR043C, strain POL32, stronger effect = lower value 1.01 | S. cerevisiae deletion strains, locus YKL009W, strain mrt4, stronger effect = lower value 0.965 | S. cerevisiae deletion strains, locus YKL068W, stronger effect = lower value 0.988 | S. cerevisiae deletion strains, locus YKL085W, strain MDH1 (second series), stronger effect = lower value 0.992 | S. cerevisiae deletion strains, locus YKL085W, strain MDH1, stronger effect = lower value 0.992 | S. cerevisiae deletion strains, locus YKL160W, strain elf1, stronger effect = lower value 0.996 | S. cerevisiae deletion strains, locus YKR026C, strain gcn3, stronger effect = lower value 0.972 | S. cerevisiae deletion strains, locus YKR091W, strain srl3, stronger effect = lower value 0.993 | S. cerevisiae deletion strains, locus YLL001W, strain dnm1, stronger effect = lower value 0.986 | S. cerevisiae deletion strains, locus YLL026W, stronger effect = lower value 0.994 | S. cerevisiae deletion strains, locus YLL041C, strain sdh2, stronger effect = lower value 0.991 | S. cerevisiae deletion strains, locus YLR027C, strain aat2, stronger effect = lower value 0.993 | S. cerevisiae deletion strains, locus YLR039C, strain RIC1, stronger effect = lower value 1 | S. cerevisiae deletion strains, locus YLR058C, strain SHM2, stronger effect = lower value 1.02 | S. cerevisiae deletion strains, locus YLR102C, strain apc9, stronger effect = lower value 1 | S. cerevisiae deletion strains, locus YLR221C, strain rsa3, stronger effect = lower value 0.978 | S. cerevisiae deletion strains, locus YLR258W, strain gsy2, stronger effect = lower value 1 | S. cerevisiae deletion strains, locus YLR262C, strain YPT6 (second series), stronger effect = lower value 0.961 | S. cerevisiae deletion strains, locus YLR262C, strain YPT6, stronger effect = lower value 0.944 | S. cerevisiae deletion strains, locus YLR268W, strain sec22, stronger effect = lower value 0.965 | S. cerevisiae deletion strains, locus YLR320W, strain mms22, stronger effect = lower value 0.922 | S. cerevisiae deletion strains, locus YLR330W, strain CHS5, stronger effect = lower value 0.969 | S. cerevisiae deletion strains, locus YLR342W, strain FKS1 (second series), stronger effect = lower value 0.947 | S. cerevisiae deletion strains, locus YLR342W, strain FKS1, stronger effect = lower value 0.976 | S. cerevisiae deletion strains, locus YLR357W, strain rsc2, stronger effect = lower value 1.01 | S. cerevisiae deletion strains, locus YLR370C, strain arc18, stronger effect = lower value 1.01 | S. cerevisiae deletion strains, locus YLR371W, strain rom2, stronger effect = lower value 1.02 | S. cerevisiae deletion strains, locus YLR384C, strain iki3, stronger effect = lower value 0.984 | S. cerevisiae deletion strains, locus YML016C, strain PPZ1, stronger effect = lower value 1 | S. cerevisiae deletion strains, locus YML032C, strain rad52, stronger effect = lower value 1 | S. cerevisiae deletion strains, locus YML120C, strain ndi1, stronger effect = lower value 1 | S. cerevisiae deletion strains, locus YML124C, strain tub3, stronger effect = lower value 1 | S. cerevisiae deletion strains, locus YMR058W, strain fet3, stronger effect = lower value 0.986 | S. cerevisiae deletion strains, locus YMR078C, strain ctf18, stronger effect = lower value 0.999 | S. cerevisiae deletion strains, locus YMR125W, strain sto1, stronger effect = lower value 1.01 | S. cerevisiae deletion strains, locus YMR129W, stronger effect = lower value 0.991 | S. cerevisiae deletion strains, locus YMR205C, strain PFK2, stronger effect = lower value 0.95 | S. cerevisiae deletion strains, locus YMR223W, strain ubp8, stronger effect = lower value 0.993 | S. cerevisiae deletion strains, locus YMR231W, strain pep5, stronger effect = lower value 1.01 | S. cerevisiae deletion strains, locus YMR307W, strain GAS1, stronger effect = lower value 0.97 | S. cerevisiae deletion strains, locus YNL067W, strain RPL9B, stronger effect = lower value 1.02 | S. cerevisiae deletion strains, locus YNL209W, strain ssb2, stronger effect = lower value 1.01 | S. cerevisiae deletion strains, locus YNL233W, strain BNI4, stronger effect = lower value 0.988 | S. cerevisiae deletion strains, locus YNL248C, strain rpa49, stronger effect = lower value 0.984 | S. cerevisiae deletion strains, locus YNL250W, strain rad50, stronger effect = lower value 1.01 | S. cerevisiae deletion strains, locus YNL271C, strain bni1, stronger effect = lower value 1.01 | S. cerevisiae deletion strains, locus YNL298W, strain CLA4, stronger effect = lower value 1 | S. cerevisiae deletion strains, locus YNL307C, strain MCK1, stronger effect = lower value 0.934 | S. cerevisiae deletion strains, locus YNL322C, strain KRE1 (second series), stronger effect = lower value 0.975 | S. cerevisiae deletion strains, locus YNR049C, strain mso1, stronger effect = lower value 0.99 | S. cerevisiae deletion strains, locus YNR052C, strain pop2, stronger effect = lower value 1.03 | S. cerevisiae deletion strains, locus YOL006C, strain TOP1, stronger effect = lower value 0.907 | S. cerevisiae deletion strains, locus YOL012C, strain htz1 1.19 | S. cerevisiae deletion strains, locus YOL147C, strain pex11, stronger effect = lower value 1 | S. cerevisiae deletion strains, locus YOR001W, strain rrp6, stronger effect = lower value 0.995 | S. cerevisiae deletion strains, locus YOR061W, strain CKA2, stronger effect = lower value 1 | S. cerevisiae deletion strains, locus YOR069W, strain VPS5, stronger effect = lower value 0.997 | S. cerevisiae deletion strains, locus YOR070C, strain gyp1, stronger effect = lower value 1.01 | S. cerevisiae deletion strains, locus YOR080W, strain dia2, stronger effect = lower value 1.01 | S. cerevisiae deletion strains, locus YOR083W, strain WHI5, stronger effect = lower value 1 | S. cerevisiae deletion strains, locus YOR106W, strain vam3, stronger effect = lower value 1.01 | S. cerevisiae deletion strains, locus YOR136W, strain idh2, stronger effect = lower value 0.984 | S. cerevisiae deletion strains, locus YOR144C, strain elg1, stronger effect = lower value 1 | S. cerevisiae deletion strains, locus YOR184W, strain ser1, stronger effect = lower value 0.893 | S. cerevisiae deletion strains, locus YOR265W, strain rbl2, stronger effect = lower value 1 | S. cerevisiae deletion strains, locus YOR270C, strain vph1, stronger effect = lower value 0.843 | S. cerevisiae deletion strains, locus YOR290C, strain snf2, stronger effect = lower value 0.996 | S. cerevisiae deletion strains, locus YOR316C, strain cot1, stronger effect = lower value 0.996 | S. cerevisiae deletion strains, locus YPL051W, strain arl3, stronger effect = lower value 0.998 | S. cerevisiae deletion strains, locus YPL078C, strain atp4, stronger effect = lower value 0.991 | S. cerevisiae deletion strains, locus YPL106C, strain sse1, stronger effect = lower value 0.976 | S. cerevisiae deletion strains, locus YPL240C, strain hsp82, stronger effect = lower value 0.995 | S. cerevisiae deletion strains, locus YPL241C, strain CIN2, stronger effect = lower value 0.988 | S. cerevisiae deletion strains, locus YPR119W, strain clb2, stronger effect = lower value 1 | S. cerevisiae deletion strains, locus YPR141C, strain kar3, stronger effect = lower value 1 | S. cerevisiae deletion strains, locus YPR163C, strain tif3, stronger effect = lower value 0.983 | S. cerevisiae deletion strains, locus YPR167C, strain met16, stronger effect = lower value 0.994 | S. cerevisiae deletion strains, strain wtn01, stronger effect = lower value 0.973 | S. cerevisiae strains, strain wild type, stronger effect = lower value 0.996
active: S. cerevisiae deletion strains, locus YDR392W, strain spt3, stronger effect = lower value 0.628 | S. cerevisiae deletion strains, locus YKR001C, strain vps1, stronger effect = lower value 0.897 | S. cerevisiae deletion strains, locus YLR418C, strain cdc73, stronger effect = lower value 0.839 | S. cerevisiae deletion strains, locus YNL071W, strain lat1, stronger effect = lower value 0.91
